Measured values taken from PubChem BioAssay.
Active and inactive are the calls of the source. Unless noted, how the calls were made is not given here.

What was measured:
[1] = resazurin metabolic signal in HepG2 cells – cell-based, resazurin fluorescence, 24 h, PK04 Diversity Set, profiling panel (AID 1172); settings: HepG2 viability, higher = more signal
[2] = budding yeast growth changes without added modifier – OD600, strain BY4716, 24 h, basal condition, primary screen (AID 1173); settings: S. cerevisiae BY4716 growth, OD600, 24 h; higher = more signal, called active from +8 up or from −8 down
[3] = viability profiling in MM1S myeloma cells – cell-based, resazurin fluorescence, basal, 24 h, PK04 Diversity Set, profiling panel (AID 1174); settings: higher = more signal, called active from +8 up or from −8 down;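 further: MM1S multiple myeloma cell line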
[4] = target: Dihydroorotate dehydrogenase (quinone), mitochondrial (Plasmodium falciparum (isolate 3D7)) (UniProt Q08210); assay: inhibition of P. falciparum DHODH – biochemical, C-terminal His tag, absorbance 600 nm, primary screen (AID 1175); settings: PfDHODH enzyme, DCIP absorbance 600 nm; higher = more signal, called active from +8 up or from −8 down;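 further: recombinant parasite enzyme with a five histidine tag at its C terminus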
Sequence of Dihydroorotate dehydrogenase (quinone), mitochondrial (Plasmodium falciparum (isolate 3D7)) (Q08210 whole entry, looked up): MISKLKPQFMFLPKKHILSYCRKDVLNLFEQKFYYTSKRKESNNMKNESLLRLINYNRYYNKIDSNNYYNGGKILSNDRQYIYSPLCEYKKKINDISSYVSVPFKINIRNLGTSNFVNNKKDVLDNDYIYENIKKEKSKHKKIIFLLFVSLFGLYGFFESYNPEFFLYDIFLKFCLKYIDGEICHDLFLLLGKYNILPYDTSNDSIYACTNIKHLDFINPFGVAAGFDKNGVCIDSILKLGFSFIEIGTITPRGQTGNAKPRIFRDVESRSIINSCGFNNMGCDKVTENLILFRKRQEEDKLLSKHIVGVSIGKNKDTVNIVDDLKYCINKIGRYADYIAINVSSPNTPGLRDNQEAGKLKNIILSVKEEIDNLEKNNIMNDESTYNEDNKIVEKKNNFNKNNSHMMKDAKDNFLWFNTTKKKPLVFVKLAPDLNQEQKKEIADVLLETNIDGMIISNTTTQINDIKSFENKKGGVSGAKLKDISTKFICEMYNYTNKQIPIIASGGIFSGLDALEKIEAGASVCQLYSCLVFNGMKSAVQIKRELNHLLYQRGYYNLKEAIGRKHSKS

[5] = inhibition of PAO1 biofilm formation – strain PAO1, LB-PBS medium, absorbance 600 nm, primary screen (AID 1176); settings: P. aeruginosa PAO1 growth/biofilm, A600, 12 h; higher = more signal
[6] = growth modulation of vineyard yeast isolate – strain RM11-1a, OD600, basal, 24 h, primary screen (AID 1177);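 further: cultures grown under basal conditions with no added stressor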; settings: S. cerevisiae RM11-1a growth, OD600, 24 h; higher = more signal, called active from +8 up or from −8 down
[7] = growth of efflux-deficient E. coli DRC39 – strain DRC39, OD650, 24 h, E. coli filamentation inducers, primary screen (AID 1178);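 further: growth measured as culture turbidity by optical density at 650 nm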; settings: E. coli DRC39 acrAB, higher = more signal, called active from +8 up or from −8 down
[8] = growth of efflux-deficient E. coli DRC39 – strain DRC39, OD650, 48 h, E. coli filamentation inducers, primary screen (AID 1179);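 further: screen aims at cell division blockers that make cells filament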; settings: E. coli DRC39 delta-acrAB growth, higher = more signal, called active from +8 up or from −8 down
[9] = viability profiling in RPMI8226 myeloma cells – cell-based, resazurin fluorescence, basal, 24 h, PK04 Diversity Set, profiling panel (AID 1180); settings: higher = more signal;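 further: RPMI8826 multiple myeloma cell line at 5000 cells per well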
[10] = target: E3 ubiquitin-protein ligase XIAP (Homo sapiens) (UniProt P98170); assay: small molecules binding XIAP protein – biophysical, small-molecule microarray, fluorescence 635 nm, primary screen (AID 1181); settings: higher = more signal;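 further: score merges 667 nm emission and signal to noise over triplicate slides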
Sequence of E3 ubiquitin-protein ligase XIAP (Homo sapiens) (P98170 whole entry, looked up, the tested form may be a part): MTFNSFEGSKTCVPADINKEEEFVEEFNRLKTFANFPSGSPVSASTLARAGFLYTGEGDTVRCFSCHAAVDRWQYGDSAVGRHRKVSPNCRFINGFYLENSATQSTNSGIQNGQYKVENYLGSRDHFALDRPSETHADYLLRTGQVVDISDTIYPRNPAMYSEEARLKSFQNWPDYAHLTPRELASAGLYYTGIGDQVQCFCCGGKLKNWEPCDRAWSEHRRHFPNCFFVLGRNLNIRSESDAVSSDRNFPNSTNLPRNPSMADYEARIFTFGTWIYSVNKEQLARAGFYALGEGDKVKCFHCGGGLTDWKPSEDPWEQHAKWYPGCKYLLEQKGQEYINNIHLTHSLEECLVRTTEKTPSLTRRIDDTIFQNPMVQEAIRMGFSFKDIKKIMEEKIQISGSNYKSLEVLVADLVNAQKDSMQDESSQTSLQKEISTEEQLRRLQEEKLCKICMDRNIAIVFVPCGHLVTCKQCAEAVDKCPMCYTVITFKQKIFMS

[11] = system: XIP peptide (Xip251-270) binding; assay: XIP fragment 251-270 binding compounds – biochemical, small-molecule microarray, fluorescence 635/667 nm, 0.1 µg/mL protein, primary screen (AID 1182); settings: fluorescent protein binding, 635 nm, higher = more signal, called active from +8 up or from −8 down
[12] = system: XIP peptide (Xip251-270); assay: compounds binding XIP fragment 251-270 – biochemical, small-molecule microarray, fluorescence 635/667 nm, 0.5 µg/mL protein, primary screen (AID 1183); settings: fluorescence 635 nm, higher = more signal
[13] = blood-stage malaria parasite viability loss – strain 3D7, DAPI fluorescence, 100 nL, primary screen (AID 1184);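 further: parasites grown inside human red blood cells in medium with human serum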; settings: P. falciparum 3D7 growth, 3 d, higher = more signal
[14] = target: Homeobox protein Hox-A13 (Mus musculus) (UniProt Q62424); assay: disruptors of Hoxa13 oligonucleotide interaction – biochemical, fluorescence polarization, labeled oligonucleotide, primary screen (AID 1185); settings: Hoxa13:DNA binding, 15 min, higher = more signal, called active from +8 up or from −8 down
Sequence of Homeobox protein Hox-A13 (Mus musculus) (Q62424 whole entry, looked up): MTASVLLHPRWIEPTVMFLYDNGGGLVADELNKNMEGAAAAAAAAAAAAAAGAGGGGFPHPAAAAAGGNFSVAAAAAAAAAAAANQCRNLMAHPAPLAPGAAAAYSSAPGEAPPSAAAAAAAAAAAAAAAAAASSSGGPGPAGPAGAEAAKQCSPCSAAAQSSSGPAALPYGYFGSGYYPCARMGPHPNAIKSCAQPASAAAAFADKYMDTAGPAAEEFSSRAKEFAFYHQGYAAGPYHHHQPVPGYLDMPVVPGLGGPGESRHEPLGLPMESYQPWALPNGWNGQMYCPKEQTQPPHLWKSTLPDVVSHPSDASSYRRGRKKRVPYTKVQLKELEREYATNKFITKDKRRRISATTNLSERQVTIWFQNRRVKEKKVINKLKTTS

[15] = blockers of DNA damage checkpoint Chk1 activation – imaging, HeLa, hydroxyurea, phospho-Chk1 antibody, percent positive cells, primary screen (AID 1186); settings: hydroxyurea-induced phospho-Chk1 immunofluorescence imaging, higher = more signal
[16] = blockers of DNA damage checkpoint Chk1 activation – imaging, HeLa, hydroxyurea, phospho-Chk1 nuclear intensity, primary screen (AID 1187); settings: hydroxyurea-induced phospho-Chk1 immunofluorescence imaging, higher = more signal

Compound	z-score [1]	z-score [2]	z-score [3]	composite z-score [4]	z-score [5]	z-score [6]	z-score [7]	z-score [8]	z-score [9]	composite z-score [10]	composite z-score [11]	composite z-score [12]	z-score [13]	z-score [14]	z-score [15]	z-score [16]
CCCCCN1CC=CC23O[C@@H]4C=CCOC(=O)[C@@H]4[C@H]2C(=O)N(CCCO)[C@@H]3C1=O (some centres undefined)	0.22	-0.988 (inactive)	0.806 (inactive)	-1.67 (inactive)	0.0837 (inactive)	-0.0379 (inactive)	-0.625 (inactive)	0.244 (inactive)	0.217	-0.0988	0.591 (inactive)	0.747	-1.8	-3.67 (inactive)	0.679 (inactive)	0.402 (inactive)
CC(C)(C)OC(=O)CC[C@@]1(C(=O)NCCN2CCOCC2)N=C(c2ccc(OCCCO)cc2)O[C@@H]1c1ccccc1	-0.781	-0.712 (inactive)	0.596 (inactive)	-0.317 (inactive)	-0.347 (inactive)	0.572 (inactive)	1.15 (inactive)	1.32 (inactive)	0.641	0.228	1.38 (inactive)	0.825	0.248	-4.84 (inactive)	-0.396 (inactive)	-0.395 (inactive)
CC(=O)Nc1cc(Br)ccc1C(=O)O	-0.128	0.311 (inactive)	0.161 (inactive)	-0.398 (inactive)	-0.103 (inactive)	-0.129 (inactive)	-0.141 (inactive)	-0.535 (inactive)	0.357	-0.239	1.16 (inactive)	0.53	1.96	0.273 (inactive)	0.1 (inactive)	0.0714 (inactive)
O=C1C[C@@](C(=O)NC2CC2)(c2ccc([N+](=O)[O-])cc2)[C@@H](c2ccc(CO)cc2)N1CC12CC3CC(CC(C3)C1)C2	-0.494	-0.369 (inactive)	-2.23 (inactive)	0.117 (inactive)	-0.273 (inactive)	0.0982 (inactive)	-0.284 (inactive)	0.466 (inactive)	-3.25	0.0975	-0.181 (inactive)	0.611	-0.909	-5.08 (inactive)	-0.635 (inactive)	-0.617 (inactive)
COCCOC(=O)N1C(=O)[C@@]2(c3cc(C#CC4(O)CCCCCC4)ccc31)[C@H](C(=O)N1CCCCCCC1)[C@H]1C(=O)O[C@H](c3ccccc3)[C@H](c3ccccc3)N1[C@@H]2c1ccccc1OCCO	-0.449	0.71 (inactive)	-0.297 (inactive)	0.969 (inactive)	1.07 (inactive)	2.36 (inactive)	-1.49 (inactive)	-1.16 (inactive)	-0.432	0.026	-0.0713 (inactive)	0.762	-2.39	3.19 (inactive)	-0.0968 (inactive)	0.298 (inactive)
N#Cc1ccc(NN2C(C(O)c3cccs3)C=CC3C(=O)N(c4ccccc4)C(=O)C32)cc1 (centres undefined)	-0.375	-1.97 (inactive)	0.0171 (inactive)	-1.41 (inactive)	1.08 (inactive)	-1.59 (inactive)	0.766 (inactive)	1.36 (inactive)	0.131	-0.126	0.529 (inactive)	0.477	0.407	-2.34 (inactive)	0.0213 (inactive)	-0.548 (inactive)
NC(=O)NCC#Cc1ccc2c(c1)[C@]1(C(=O)N2)[C@H](C(=O)NC[C@H](O)c2ccccc2)[C@H]2C(=O)O[C@H](c3ccccc3)[C@H](c3ccccc3)N2[C@@H]1c1ccc(O)cc1	-0.0042	1.56 (inactive)	-0.027 (inactive)	0.389 (inactive)	1.32 (inactive)	2.12 (inactive)	0.346 (inactive)	0.0233 (inactive)	-0.518	0.15	5.26 (inactive)	0.432	0.872	-4.24 (inactive)	-0.0342 (inactive)	-0.468 (inactive)
COCCOC(=O)N1C(=O)[C@@]2(c3cc(C#CCNC(N)=O)ccc31)[C@H](c1ccccc1OCCO)N1[C@H](c3ccccc3)[C@H](c3ccccc3)OC(=O)[C@H]1[C@@H]2C(N)=O	-0.554	1.91 (inactive)	-0.279 (inactive)	1.39 (inactive)	0.971 (inactive)	2.64 (inactive)	-0.144 (inactive)	-0.375 (inactive)	0.138	-0.0525	-0.0949 (inactive)	0.467	-0.585	-2.6 (inactive)	0.0842 (inactive)	-0.266 (inactive)
O=C1OCC=C[C@H]2OC34C=CCN(c5ccc6ccccc6c5)C(=O)[C@H]3N(CCCO)C(=O)[C@@H]4[C@@H]12 (some centres undefined)	-0.364	-0.82 (inactive)	-0.712 (inactive)	-0.959 (inactive)	-0.385 (inactive)	-0.13 (inactive)	-0.265 (inactive)	-0.641 (inactive)	-2.41	-0.181	0.185 (inactive)	1.03	-1.94	-2.03 (inactive)	-0.114 (inactive)	-0.226 (inactive)
CN(C)CCCNC(=O)[C@@]1(Cc2ccccc2I)c2ccccc2C(=O)N(Cc2ccccc2C(F)(F)F)[C@H]1c1ccc(CO)cc1	-6.04	-6.8 (inactive)	-7.53 (inactive)	0.35 (inactive)	0.0993 (inactive)	0.653 (inactive)	-0.299 (inactive)	0.247 (inactive)	-4.01	-0.288	0.165 (inactive)	0.514	-1.83	-2.47 (inactive)	-0.239 (inactive)	-0.347 (inactive)
CCCNC(=O)[C@@]1(c2ccc([N+](=O)[O-])cc2)CC(=O)N(CC23CC4CC(CC(C4)C2)C3)[C@@H]1c1ccc(CO)cc1	-1.8	1.07 (inactive)	-3.32 (inactive)	-0.225 (inactive)	0.416 (inactive)	1.05 (inactive)	-0.421 (inactive)	-0.391 (inactive)	-3.71	0.182	0.462 (inactive)	0.424	0.0816	-4.89 (inactive)	-0.29 (inactive)	-0.683 (inactive)
COc1c(C)cc(-c2cc3c(c(-c4ccc(Oc5ccccc5)cc4)n2)[Si](C(C)C)(C(C)C)OC3)cc1C	-0.566	2.09 (inactive)	-0.391 (inactive)	0.567 (inactive)	1.18 (inactive)	1.19 (inactive)	-0.227 (inactive)	-0.707 (inactive)	-0.155	-0.187	-0.631 (inactive)	-0.466	-0.898	-0.746 (inactive)	0.621 (inactive)	0.37 (inactive)
COCCCNC(=O)[C@@]1(C)c2ccccc2C(=O)N(Cc2cc(C(F)(F)F)cc(C(F)(F)F)c2)[C@H]1c1ccc(CO)cc1	-0.063	-0.0384 (inactive)	0.186 (inactive)	1.03 (inactive)	0.127 (inactive)	0.429 (inactive)	0.534 (inactive)	1.3 (inactive)	0.394	-0.204	0.707 (inactive)	0.875	-0.577	-3.6 (inactive)	-0.385 (inactive)	0.0021 (inactive)
CN(C)CCCCNC(=O)[C@H]1C[C@H]2C(=O)N[C@@H](Cc3ccccc3)C(=O)N2[C@H]1c1ccc(O)cc1	-0.0562	-0.5 (inactive)	-0.0866 (inactive)	-16.7 (active)	2.86 (inactive)	0.466 (inactive)	-0.539 (inactive)	-0.855 (inactive)	-0.0845	0.0256	0.508 (inactive)	0.0009	-1.16	-0.0255 (inactive)	-0.0685 (inactive)	-0.195 (inactive)
CC(=O)NCCCC[C@@H]1NC(=O)[C@H]2C[C@@H](C(=O)NCCCCCC[N+](C)(C)C)[C@@H](c3cccc(OCCO)c3)N2C1=O	1.04	-0.458 (inactive)	0.56 (inactive)	-1.75 (inactive)	3.45 (inactive)	-0.718 (inactive)	-0.47 (inactive)	-0.711 (inactive)	0.0647	0.0871	1.87 (inactive)	0.893	-1.26	-4.59 (inactive)	-0.372 (inactive)	-0.255 (inactive)
COC(=O)[C@@]1(Cc2ccc(OC)cc2)[C@H]2c3cc(C(=O)N4CCCC4)n(Cc4cc(F)cc5c4OCOC5)c3C[C@H]2CN1C(=O)c1ccccc1	-1.47	0.433 (inactive)	-5.86 (inactive)	-0.607 (inactive)	0.687 (inactive)	-0.334 (inactive)	-1.32 (inactive)	-1.24 (inactive)	-3.53	0.389	0.365 (inactive)	0.857	-1.72	-6.08 (inactive)	0.127 (inactive)	-0.271 (inactive)
C=CC[C@@H](OC(=O)Nc1ccc(OC)cc1)c1ccc(O)c2ccccc12	-1.07	-16.6 (active)	-6.13 (inactive)	-7.4 (inactive)	1.73 (inactive)	-20.3 (active)	0.305 (inactive)	-0.473 (inactive)	-4.48	0.0413	1.08 (inactive)	0.737	-0.166	-0.5 (inactive)	0.311 (inactive)	0.626 (inactive)
COC(=O)[C@@]1(Cc2ccccc2)N=C(c2ccc(OCCCO)cc2)O[C@H]1c1ccccc1N=[N+]=[N-]	-0.914	0.0975 (inactive)	-2.58 (inactive)	0.0308 (inactive)	1.49 (inactive)	1.57 (inactive)	0.368 (inactive)	0.752 (inactive)	-2.93	0.723	0.856 (inactive)	0.887	-2.27	0.459 (inactive)	-0.48 (inactive)	-0.775 (inactive)
O=C1O[C@@H](c2ccccc2)[C@@H](c2ccccc2)N2[C@@H](c3ccc(O)cc3)[C@]3(C(=O)Nc4ccc(C#CC5=CCCCC5)cc43)[C@@H](C(=O)O)[C@H]12	1.46	-4.6 (inactive)	1.23 (inactive)	-2.56 (inactive)	2.85 (inactive)	-2.61 (inactive)	0.661 (inactive)	1.32 (inactive)	1.02	0.332	1.53 (inactive)	0.327	0.202	-5.46 (inactive)	-0.0372 (inactive)	0.277 (inactive)
